In the library only some 2.8% were active in any assay of this set; here they are far more common.
PglD inh = C. jejuni PglD acetyltransferase inhibitors, primary screen, biochemical, DTNB colorimetric, single point; purified PglD enzyme, DTNB colorimetric CoA detection; inhibition, % at 12.5 µM; 0.098% of 360,000 active; AID 602405, 2012; in the data active means inhibition above about 16%, passing the limit was not always enough; inconclusive means no clear call, values can overlap the other calls
dFosB act-1 = activators of delta FosB homodimer, primary screen, biochemical, fluorescence polarization, TAMRA-CDK5 oligo, single point. AID 493131, 2011. 0.99% of 340,000 active. activation, % at 25 µM. purified delta FosB; percent of positive-control signal above neutral wells;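 active means mean activation above about 17%, with every replicate also reaching it, limit read from the data, passing the limit was not always enough; inconclusive means only one of the two conditions met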
FGF22 binding = binders of human FGF22 protein, primary screen, FGF22 synaptogenesis inhibitor project, biophysical, thermal shift, single point; 1.5% of 340,000 active; recombinant FGF22 thermal shift, SYPRO orange fluorescence; percent of sucrose octasulfate shift, DMSO zero; activity (Tm shift, normalised), % at 9.99 µM; Fibroblast growth factor 22 (Homo sapiens), Q9HCT0;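 active means mean Tm shift, scaled 0 neutral to 100 positive control, at about 1.3% or above, every replicate too, limit read from the data; inconclusive means no clear call, values can overlap the other calls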
Target sequence (Q9HCT0 whole entry, looked up): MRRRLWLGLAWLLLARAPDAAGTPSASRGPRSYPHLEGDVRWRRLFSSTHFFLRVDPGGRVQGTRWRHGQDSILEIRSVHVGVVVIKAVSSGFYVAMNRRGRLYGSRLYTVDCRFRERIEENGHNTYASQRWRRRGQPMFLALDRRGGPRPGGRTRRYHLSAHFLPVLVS
SIRT5 inh = SIRT5 desuccinylase inhibitors, primary screen, biochemical, fluorescence imaging, single point, set 5 | NAD-dependent protein deacylase sirtuin-5, mitochondrial (Homo sapiens), Q9NXA8 | Purified SirT5, succinyl-peptide AMC, trypsin-coupled fluorescence | inhibition, % at 15 µM | 1.1% of 330,000 active | AID 652115, 2013; in the data active means inhibition above about 15%; inconclusive means no clear call, values can overlap the other calls
Target sequence (Q9NXA8 whole entry, looked up): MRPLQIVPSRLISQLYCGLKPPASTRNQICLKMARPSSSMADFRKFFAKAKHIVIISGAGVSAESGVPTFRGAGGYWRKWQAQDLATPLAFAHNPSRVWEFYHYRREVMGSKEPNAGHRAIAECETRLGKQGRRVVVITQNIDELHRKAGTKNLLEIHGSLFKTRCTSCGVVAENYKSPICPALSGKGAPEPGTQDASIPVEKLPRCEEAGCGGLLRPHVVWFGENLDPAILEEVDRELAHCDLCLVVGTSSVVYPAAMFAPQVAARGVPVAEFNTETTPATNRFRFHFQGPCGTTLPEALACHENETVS
CDK5 inh = inhibitors of human CDK5/p35 kinase, primary screen, biochemical, single concentration; AID 488839, 2010; 0.01% of 330,000 active; Recombinant CDK5/p35, ADP-Glo luminescence, 60 min; Cyclin-dependent kinase 5 (Homo sapiens) + Cyclin-dependent kinase 5 activator 1 (Homo …; inhibition, % at 10 µM;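 active means highest replicate inhibition of at least 50% and at least 75% of replicates reaching 50%; inconclusive means only one of the two criteria met; inactive means both criteria failed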
PvdQ acylase = P. aeruginosa PvdQ acylase inhibitors, primary screen, biochemical, fluorescence, plate reader and imaging, single point. PvdQ acylase [Pseudomonas aeruginosa LESB58]. purified PvdQ acylase. inhibition, % at 10 µM. 0.063% of 340,000 active; in the data active means inhibition above about 30%, passing the limit was not always enough; inconclusive means no clear call, values can overlap the other calls
dFosB act-2 = activators of mouse delta FosB DNA binding, confirmation, biochemical, fluorescence polarization, TAMRA-CDK5 oligo, cherry-picked samples; AID 588690, 2011; shares compounds with dFosB act-1; purified delta FosB; normalised: neutral wells 0, positive control 100; 2,400 tested, under 10 active; activation, % at 24.9 µM;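 active means highest replicate activation at or above 34% and every replicate reaching that threshold; inconclusive means meets only one of the two criteria; inactive means meets neither criterion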;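 further: higher polarization means more probe DNA bound by delta FosB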
Of the large screens only hits and unclear results are named; the others gave an inactive call (follow-up assays come after a bar, where shown).

COc1ccc2c3c(n(C)c2c1)[C@H](CO)N(C(=O)NC(C)C)CC31CCN(CC2CC2)CC1	none (no result: PglD inh, dFosB act-1, CDK5 inh, PvdQ acylase)
Cc1ccc(CNC(=O)C2CCCN(S(=O)(=O)c3cccnc3)C2)cc1 (configuration not stated)	none (no result: FGF22 binding, SIRT5 inh)
COc1cc(/C=N/NC(=O)c2ccccc2O)ccc1OCC(=O)Nc1ccccc1	dFosB act-1 27.5 | dFosB act-2 inactive
C[C@H]1CN([C@@H](C)CO)S(=O)(=O)c2ccc(C#CC(C)(C)O)cc2O[C@H]1CN(C)C	none (no result: dFosB act-1, CDK5 inh, PvdQ acylase)
O=C(CNC(=O)c1cccc(N2C(=O)c3ccccc3C2=O)c1)Nc1ccc(F)c(F)c1	dFosB act-1 33.1 | dFosB act-2 inactive
O=C(C1CCCC1)N1CC(=O)N2[C@@H](CO)[C@@H](c3ccc(Br)cc3)[C@@H]2C1	none (no result: PglD inh, dFosB act-1, FGF22 binding, CDK5 inh, PvdQ acylase)
C[C@H]1CN([C@@H](C)CO)C(=O)c2cccc(NC(=O)C3CCCCC3)c2O[C@@H]1CN(C)CC1CC1	none (no result: dFosB act-1, CDK5 inh, PvdQ acylase)
Cc1cc2c(cc1C)C(c1cc(Br)ccc1F)CC(=O)N2 (configuration not stated)	dFosB act-1 22 (no result: PglD inh) | dFosB act-2 inactive
Cc1cccc(OCC(=O)NNC(=O)Nc2cccc(Cl)c2)c1C	dFosB act-1 18 (no result: FGF22 binding, SIRT5 inh) | dFosB act-2 inactive
O=C(NC[C@@H]1N[C@@H](CO)[C@@H]1c1ccccc1)C1CC1	none (no result: dFosB act-1, CDK5 inh, PvdQ acylase)
O=C(Nc1ccc2nn(-c3ccc(F)cc3)nc2c1)c1cccnc1	dFosB act-1 30, FGF22 binding 44 (no result: PglD inh) | dFosB act-2 inactive
c1ccc(CC2CCN(C3=Nc4cccc5cccc3c45)CC2)cc1	dFosB act-1 23 (no result: FGF22 binding, SIRT5 inh) | dFosB act-2 inactive
Clc1cc2nc(-c3cccnc3Cl)[nH]c2cc1Cl	dFosB act-1 35 | dFosB act-2 inactive
O=C(Oc1cccc(-n2cnnn2)c1)c1sc2ccccc2c1Cl	dFosB act-1 143.4 (no result: FGF22 binding, SIRT5 inh) | dFosB act-2 inactive
O=C(N/N=C/c1ccc2c(c1)OCO2)c1ccc(NC(=O)c2ccccc2Cl)cc1	dFosB act-1 23 | dFosB act-2 inactive
Cn1c(N)c(C(=O)CSc2nn(-c3ccc(F)cc3)c(=S)s2)c(=O)n(C)c1=O	dFosB act-1 52 | dFosB act-2 inactive
C=CCN(c1ccccc1OC)S(=O)(=O)c1cccc(C(=O)NCC(c2ccc(OC)cc2)N2CCCC2)c1 (configuration not stated)	dFosB act-1 27 | dFosB act-2 inactive
COc1ccc(NC(=O)Nc2ccc(F)cc2F)c(C)c1	none (no result: FGF22 binding, SIRT5 inh)
O=C(CSc1n[nH]c(=O)[nH]c1=O)NCC1CCCCC1	none
Cc1ccc(-c2cc3c(N=O)c4ccccc4c-3n[nH]2)cc1	dFosB act-1 32.0 (no result: PglD inh) | dFosB act-2 inactive
CO[C@H]1CN(C)C(=O)c2cc(NC(C)=O)ccc2OC[C@@H](C)N(C(=O)C2CCCCC2)C[C@@H]1C	none (no result: dFosB act-1, CDK5 inh, PvdQ acylase)
CC(=O)c1cccc(NC(=O)Cn2cnc(S(=O)(=O)N3CCC(C)CC3)c2)c1	dFosB act-1 50.3 (no result: FGF22 binding, SIRT5 inh) | dFosB act-2 inactive
Cn1c(N)c(C(=O)CSc2nnnn2-c2ccccc2)c(=O)n(C)c1=O	none
Cc1nn(C)cc1/C=N/NC(=S)Nc1ccc(Cl)cc1Cl	dFosB act-1 34 (no result: FGF22 binding, SIRT5 inh) | dFosB act-2 inactive
COc1ccc2oc(=O)c(-c3cn4ccc(C)cc4n3)cc2c1	dFosB act-1 26 (no result: PglD inh) | dFosB act-2 inactive
C=CCN(c1ccccc1)S(=O)(=O)c1cccc(C(=O)Nc2nc3ccccc3[nH]2)c1	dFosB act-1 47 (no result: FGF22 binding, SIRT5 inh) | dFosB act-2 inactive
COc1ccc(NC(=O)C2CCCN(S(=O)(=O)c3ccc4[nH]c(=O)ccc4c3)C2)cc1 (configuration not stated)	dFosB act-1 17 (no result: SIRT5 inh) | dFosB act-2 inactive
CN1CCN(C(=O)C[C@H]2CC[C@@H]3[C@H](COC[C@@H](O)CN3C(=O)C3CCCC3)O2)CC1	none (no result: dFosB act-1, CDK5 inh, PvdQ acylase)
CC(C)CC#Cc1ccc2c(c1)O[C@@H](CN(C)C(=O)CC1CC1)[C@@H](C)CN([C@@H](C)CO)S2(=O)=O	none (no result: dFosB act-1, CDK5 inh, PvdQ acylase)
CN(C)CC(=O)Nc1ccc2c(c1)[C@@H]1C[C@@H](CC(=O)N3CCc4ccccc4C3)O[C@@H](CO)[C@@H]1O2	none (no result: dFosB act-1, CDK5 inh, PvdQ acylase)
CC(=O)NC[C@H]1[C@@H](c2ccc(-c3ccccc3)cc2)[C@H](CO)N1C(=O)C1CC1	none (no result: dFosB act-1, CDK5 inh, PvdQ acylase)
CCCNC(=O)[C@@H]1[C@@H](CO)[C@@H]2Cn3c(cccc3=O)[C@@H]2N1CC1CCCC1	none (no result: PglD inh, dFosB act-1, FGF22 binding, CDK5 inh, PvdQ acylase)
O=C(Nc1ccc(F)cc1)c1cccc(N2C(=O)c3ccccc3C2=O)c1	dFosB act-1 34.9 (no result: PglD inh) | dFosB act-2 inactive
COc1cc(/C=N\NC(=O)c2ccc(-c3ccccc3)cc2)ccc1OCC(N)=O	dFosB act-1 66.4 | dFosB act-2 inactive
O=C(C[C@@H]1C[C@@H]2c3cc(NC(=O)c4ccc5c(c4)OCO5)ccc3O[C@@H]2[C@H](CO)O1)NCc1ccccn1	none (no result: dFosB act-1, CDK5 inh, PvdQ acylase)
O=S(=O)(N[C@H]1CC[C@@H](CCn2cc(-c3ccccc3F)nn2)O[C@@H]1CO)c1ccc(Cl)cc1	none (no result: dFosB act-1, CDK5 inh, PvdQ acylase)
COc1cc2[nH]c(=O)n(Cc3ccc(C(=O)NCCCN4CCC(C)CC4)cc3)c(=O)c2cc1OC	dFosB act-1 28 (no result: FGF22 binding, SIRT5 inh) | dFosB act-2 inactive
CCOC(=O)Cn1c(=NC(=O)c2sc3ccccc3c2Cl)sc2cc(S(N)(=O)=O)ccc21	dFosB act-1 92 (no result: FGF22 binding, SIRT5 inh) | dFosB act-2 inactive
C[C@H](CO)N1C[C@H](C)[C@@H](CN(C)C(=O)Nc2cccc3ccccc23)Oc2ccc(NC(=O)C3CCCCC3)cc2C1=O	none (no result: dFosB act-1, CDK5 inh, PvdQ acylase)
CCOc1cc(/C=N\NC(=O)Cc2ccccc2)ccc1OCC(=O)Nc1ccc(C)c(C)c1	dFosB act-1 24.0 (no result: FGF22 binding, SIRT5 inh) | dFosB act-2 inactive
C[C@@H]1CCCCO[C@@H](CN(C)C(=O)Cc2ccccc2)[C@@H](C)CN([C@@H](C)CO)C(=O)c2cc(NS(=O)(=O)c3cn(C)cn3)ccc2O1	none (no result: dFosB act-1, CDK5 inh, PvdQ acylase)
CNC[C@H]1Oc2c(NS(=O)(=O)c3ccccc3)cccc2C(=O)N([C@H](C)CO)C[C@H]1C	none (no result: dFosB act-1, CDK5 inh, PvdQ acylase)
COc1ccc(S(=O)(=O)N[C@H]2CC[C@@H](CC(=O)O)O[C@H]2CO)cc1	none (no result: dFosB act-1, CDK5 inh, PvdQ acylase)
Cc1ccc(S(=O)(=O)Nc2cccc3c2O[C@@H](CN(C)Cc2ccc(C(=O)O)cc2)[C@H](C)CN([C@H](C)CO)C3=O)cc1	none (no result: dFosB act-1, CDK5 inh, PvdQ acylase)
CN1CCN(S(=O)(=O)c2cccc(C(=O)Oc3ccc(C(C)(C)C)cc3)c2)CC1	dFosB act-1 23.1 | dFosB act-2 inactive
